Assay outcomes from PubChem BioAssay.
APP transl inh = inhibitors of APP translation via 5'UTR reporter, primary screen, APP 5'UTR luciferase, SH-SY5Y cells | SH-SY5Y APP 5'UTR-luciferase reporter, luminescence | AID 1285, 2008 | inhibition, % at 2 µM | 0.82% of 190,000 active;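 active = inhibition above a set limit, derived from the sample mean plus 3 SD, cut at about 45% in these data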
aSyn UTR inh = MLPCN primary screen, SNCA 5' untranslated region; alpha-synuclein 5'UTR reporter, inhibitor activity; inhibition, % (tested at 7.5 µM); 0.82% of 300,000 active; AID 1813, 2009; in the data active = inhibition above about 60%;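 also: H4 neuroglioblastoma cells stably carrying SNCA 5'UTR luciferase fusion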
KLF5 inhibitor = KLF5 expression inhibitors, primary screen, DLD-1 cells, luminescence; DLD-1 KLF5 promoter-luciferase reporter; 0.23% of 290,000 active; inhibition, % at 5 µM; AID 1700, 2009;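 active = inhibition above a per-plate limit of that plate's mean compound inhibition plus 3 SD, cut at about 60% in these data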;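 also: higher means less KLF5 promoter-driven luciferase light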
BaF3 tox = parental Ba/F3 cell viability inhibition, counter-screen for JAK2V617F inhibitor project, murine pro-B, CellTiter-Glo luminescence | inhibition, % at 5.6 µM | AID 1486, 2009 | 1.1% of 220,000 active | CellTiter-Glo ATP luminescence;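 active = inhibition above a per-campaign cutoff, the mean inhibition of all tested compounds plus 3 SD, cut at about 27% in these data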
IEC-6 tox-1 = cytotoxicity in IEC-6 intestinal epithelial cells, primary screen, cytotoxicity control for KLF5 inhibitor project, cell-based, luminescence. IEC-6 cytotoxicity, luminescence viability. inhibition, % at 5 µM. 0.78% of 290,000 active
Ba/F3 V617F tox = reduced viability of JAK2V617F-dependent Ba/F3 cells, primary screen, JAK2V617F inhibitor project, cell-based, Ba/F3 EpoR-JAK2V617F, luminescence; ATP luminescence; AID 1446, 2008; inhibition, % at 5.6 µM; 1.1% of 220,000 active;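 active = inhibition above the campaign mean plus 3 SD over all tested compounds, cut at about 24% in these data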;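 also: cytokine-independent growth of Ba/F3 cells driven by EpoR plus mutant JAK2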
KLF5 inh confirm = KLF5 expression inhibitors, confirmation, DLD-1 cells, luminescence. inhibition, % at 4 µM. DLD-1 KLF5 promoter firefly luciferase reporter. 79% of 610 active. shares compounds with KLF5 inhibitor;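 active = inhibition above a set limit taken from the earlier primary screen, cut at about 63% in these data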
IEC-6 tox-2 = cytotoxicity in rat IEC-6 cells, cytotoxicity control for KLF5 inhibitor project, cell-based, luminescence, triplicate. shares compounds with KLF5 inhibitor. IEC-6 rat intestinal cells, viability luminescence. inhibition, % at 4 µM. 56% of 610 active; in the data active = inhibition above about 23%;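 also: cells exposed to compounds for 48 hours before viability read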
IEC-6 tox confirm = cytotoxic compounds in IEC-6 epithelial cells, confirmation, cytotoxicity control, cell-based, luminescence | shares compounds with IEC-6 tox-1 | IEC-6 rat intestinal epithelial viability | inhibition, % at 5 µM | 63% of 1,900 active
A number is an active result; i = inactive; ? = inconclusive; nt = no result given. A selection: hits, their analogues and other compounds. The true share with any hit is near 2.2%. Rule as the data show it, unless noted: active = inhibition above about 22%; inactive = the rest.

SMILES	APP transl inh	aSyn UTR inh	KLF5 inhibitor	BaF3 tox	IEC-6 tox-1	Ba/F3 V617F tox	KLF5 inh confirm	IEC-6 tox-2	IEC-6 tox confirm
O=C(NCc1ccccc1)C1=C[C@@H](c2csc3ccccc23)C[C@@H](OCCCCO)O1	i	95	70	57	30	25	i	i	i
O=C1Cc2cc(S(=O)(=O)N3CCN(c4cccc(Cl)c4)CC3)ccc2N1	nt	i	i	nt	i	nt	nt	nt	nt
COc1ccccc1C(=O)Nc1ccnn1C1CCN(C/C=C/c2ccc(F)cc2)CC1	nt	i	i	nt	i	nt	nt	nt	nt
CC(=O)c1ccccc1OC(=O)COc1ccc([N+](=O)[O-])cc1	nt	i	i	nt	i	nt	nt	nt	nt
Cc1cc2nc(-c3ccc[nH]c3=O)[nH]c2cc1C	nt	77	83	nt	40	nt	i	i	33
COc1cc2ncnc(NCc3ccc(C)o3)c2cc1OC	i	i	i	i	i	i	nt	nt	nt
Cc1cccc(/C=N/NC(=O)c2ccc3c(c2)OCCO3)c1O	nt	i	70	nt	99	nt	i	i	i
CN(Cc1ccccc1)C(=O)COC(=O)c1cncc(Br)c1	i	i	i	i	i	i	nt	nt	nt
CC1CN(C(C)C(=O)NC(c2ccccc2)c2ccccc2)CC(C)O1 (stereo not given)	nt	i	i	nt	i	nt	nt	nt	nt
COC(=O)CCn1nnc(-c2cccs2)n1	i	i	i	i	i	i	nt	nt	nt
COc1cccc(C(=O)Nc2ccc(N3CCN(C(=O)c4cccs4)CC3)cc2)c1	nt	i	63	nt	77	nt	i	35	34
COc1cccc(-c2nc(-c3ccccc3)no2)c1	i	i	i	i	i	i	nt	nt	nt
CSc1ccc(Cl)c(C(=O)Nc2ccc(Cl)cn2)c1	i	i	i	i	i	i	nt	nt	nt
O=C(N/N=C\c1c(O)ccc2ccccc12)c1cncc(Br)c1	nt	62	70	nt	95	nt	86	56	65
O=C(N/N=C/c1cc(O)ccc1Br)c1cccnc1	nt	i	80	nt	66	nt	90	i	i
O=C(Nc1nc(-c2ccccn2)cs1)c1ccccc1-n1cnnn1	nt	98	71	63	90	66	76	59	70
COc1ccc(Cl)cc1NC(=O)C(OC)c1ccccc1 (stereo not given)	i	i	i	i	i	i	nt	nt	nt
CCc1ccc(OCC(=O)NNC(=S)NC(=O)C2CCCCC2)c(Br)c1	nt	i	i	nt	i	nt	nt	nt	nt
C/C(=N\NC(=O)c1nnn(-c2nonc2N)c1-c1ccc2c(c1)OCO2)c1ccccc1	nt	i	i	nt	i	nt	nt	nt	nt
CCOc1ccccc1-n1c(SCC(=O)N2CCOCC2)nc2ccccc2c1=O	nt	i	i	nt	i	nt	nt	nt	nt
O=C(N/N=C/c1c(O)ccc2ccccc12)c1cccnc1	nt	93	82	nt	75	nt	81	i	i
O=C1CC(c2ccc(O)cc2)Oc2cc(O)cc(O)c21 (stereo not given)	i	i	i	i	i	i	nt	nt	nt
Cc1nc(N)nc(N)c1/C=C/C(C)(C)c1ccc(Cl)cc1	70	125	83	103	86	98	84	76	77
CCN(CC)CCNC(=O)c1ccc2c(c1NCCO)C(=O)c1ccccc1C2=O	nt	96	107	102	100	96	89	102	102
CC(=O)c1cccc(Nc2c3c(nc4ccccc24)CCC3)c1	nt	75	65	nt	75	nt	102	51	51
SMILES	APP transl inh	aSyn UTR inh	KLF5 inhibitor	BaF3 tox	IEC-6 tox-1	Ba/F3 V617F tox	KLF5 inh confirm	IEC-6 tox-2	IEC-6 tox confirm
Cc1cc(-c2ccc([N+](=O)[O-])cc2)nc2ccccc12	i	i	i	i	i	i	nt	nt	nt
CC(C)(C)Cc1nnc(NC(=O)CCC2CCCCC2)s1	nt	i	i	nt	i	nt	nt	nt	nt
CCc1ccc(S(=O)(=O)/N=C2\C=C(Nc3ccc(O)cc3)C(=O)c3ccccc32)cc1	nt	101	96	nt	102	nt	69	60	67
CCCCCCCCCn1c2c(c(=N)c3c1CCC3)CCCC2	i	90	76	93	64	102	114	42	55
O=C(c1cc(-c2ccncc2)nc2c(Cl)cccc12)N1CCN(c2ccccc2F)CC1	nt	99	66	nt	67	nt	65	47	54
O=C(NCCCO)c1cc2ccccc2[nH]1	i	i	i	i	i	i	nt	nt	nt
Cc1noc(/C=C/N(C)C)c1S(=O)(=O)N1CCCC(C(=O)NCCC2=CCCCC2)C1 (stereo not given)	i	i	i	i	i	i	nt	nt	i
CCOC(=O)COc1cccc2c(=O)n(CC(=O)NCc3ccccc3)ccc12	nt	?	81	68	23	73	80	30	46
N=c1c2c(-c3ccccc3)c(-c3ccccc3)n(Cc3ccco3)c2ncn1Cc1ccccc1	i	i	i	i	i	i	nt	nt	nt
Nc1c(C(=O)c2ccccc2)sc2nsc(SCCN3CCOCC3)c12	nt	i	i	i	i	i	nt	nt	nt
CCCC(=O)NC(c1ccccc1Cl)c1ccc2cccnc2c1O (stereo not given)	nt	68	91	nt	98	nt	91	78	76
CCn1c(C)nc2cc(-c3nc4n(n3)Cc3ccccc3-4)ccc21	85	87	112	42	33	48	110	39	43
Cc1cccc(C)c1OCCNC(=O)C(=O)NCc1ccco1	85	i	65	81	77	77	83	61	59
O=C(Nc1nc2ccccc2[nH]1)c1ccc([N+](=O)[O-])cc1	i	i	i	i	i	i	nt	nt	nt
O=C(c1ccc(Br)cc1)c1cc([N+](=O)[O-])ccc1N1CCCCC1	95	92	84	79	87	83	82	63	60
CC1=NN(c2ccccc2)C(=O)/C1=C\C=C\c1ccccc1	nt	i	i	i	i	i	nt	nt	nt
Brc1ccc(C2=Nn3c(nnc3-c3n[nH]c4c3CCC4)SC2)cc1	94	86	67	81	77	75	67	63	59
O=C(CSc1nnc(-c2ccccc2)o1)Nc1ccccc1F	i	74	72	32	29	26	i	i	i
